Assay outcomes deposited in PubChem BioAssay by National Center for Advancing Translational Sciences (NCATS).
NS1 inh: blocks influenza NS1 protein function. Potency, µM (doses to about 46.1 µM), without a hit: at the top dose activity, positive = more growth. AID 2326. hit rate 0.4% among 270,000; calls by dose curve; also: potency is read from the fitted curve at half-maximal effect; actives are rising curves; nearly all actives have a fitted effect of over 50% in size
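Recovery from NS1-induced slow growth read by OD600 in budding yeast switched to galactose assay medium (pH 6.0, -URA) at 1:100 dilution. Compound 23 nl per well; the matching strain lacking NS1 serves as control.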
Shiga inhibitor: inhibitors of Shiga toxin in Vero cells | Vero cells, Shiga toxin protein synthesis inhibition reporter | inhibition, % at 38.7 µM | hit rate 9.2% among 290,000; in the data active = inhibition mostly above about 28%, no sharp cut-off; inactive = mostly below about 43%; also: 0% is about no effect
Pf growth 48h: P. falciparum growth inhibition at 48 hours (one generation); P. falciparum luciferase growth in erythrocytes, 48 h; Potency, µM (highest dose often 28.7 µM), for the others: at the top dose activity change, negative = inhibition, actives largely listed as inhibitors; AID 504832; hit rate 5.9% among 310,000; also: potency is read from the fitted curve at half-maximal effect; % is scaled to controls: 0 for no effect and ±100 for the full control effect
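Luciferase-expressing P. falciparum in infected erythrocytes (2% hematocrit, 0.1% parasitemia final) in RPMI 1640/0.5% Albumax were exposed to compound for 48 hours at 37 C, 5% CO2; growth read as luminescence.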
Cycloheximide cs: counter-screen for Shiga toxin inhibitors: cycloheximide protein synthesis inhibition; cell reporter, cycloheximide protein synthesis inhibition counterscreen; max response, %; hit rate 12% among 300,000; in the data active = max response mostly above about 13%, no sharp cut-off; inactive = mostly below about 14%; also: read at 38.3 µM for the half of the compounds with a filed dose; 0% is about no effect
FBPA Giardia inh: Giardia lamblia aldolase inhibition; A8B2U2; purified Giardia FBPA; Potency, µM (titrated, usually from 59.6 µM), for inactives: at the top dose activity, negative = inhibition, hits mostly inhibitors; hit rate 0.71% among 290,000; AID 2451; also: potency is read from the fitted curve at half-maximal effect; % is scaled to controls: 0 for no effect and ±100 for the full control effect; nearly all actives have a fitted effect of over 55% in size
Target sequence (A8B2U2 whole entry, looked up): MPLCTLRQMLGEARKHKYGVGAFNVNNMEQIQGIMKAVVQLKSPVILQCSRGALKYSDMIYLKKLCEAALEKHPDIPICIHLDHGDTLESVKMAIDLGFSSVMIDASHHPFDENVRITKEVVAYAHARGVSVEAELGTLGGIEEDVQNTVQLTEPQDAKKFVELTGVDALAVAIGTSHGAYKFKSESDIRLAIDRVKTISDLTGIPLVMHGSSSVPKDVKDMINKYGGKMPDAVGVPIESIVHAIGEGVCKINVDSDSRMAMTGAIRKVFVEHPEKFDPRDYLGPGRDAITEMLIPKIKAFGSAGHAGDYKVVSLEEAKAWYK
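Giardia FBPA (40 nM reagent) was preincubated 10 min at RT with compound (up to 57.5 uM final), then substrate plus GAPDH/TPI/NAD/arsenate coupling system with diaphorase/resazurin was added; resorufin fluorescence (525/598 nm) was read after 20 min.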
Pf growth 96h: P. falciparum growth inhibition at 96 hours; hit rate 6.9% among 320,000; P. falciparum luciferase reporter growth, 96 h; Potency, µM (doses to about 28.7 µM), for inactives: at the highest dose activity change, negative = inhibition, usual class: inhibitors; also: potency is read from the fitted curve at half-maximal effect; % is scaled to controls: 0 for no effect and ±100 for the full control effect
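P. falciparum expressing integrated firefly luciferase grown in erythrocytes (2% hematocrit, 0.05% parasitemia final) with compounds for 96 hours at 37 C, 5% CO2. Growth inhibition read as loss of luminescence after adding luciferase detection reagent.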
Numbers without * were called inactive; i = inactive; ? = inconclusive; . = no result shown; [ ] = another dose, or the depositor's remark. Most compounds without a hit are left out; they make up all but 21% or so of the library. Unless noted, calls follow the shape of the dose curve; as a rule, active = well fitted curve in the direction sought with a large enough effect; inconclusive = small, poorly fitted or top-dose-only effect, or another doubt; inactive = no such curve, though single readings can be large; an effect the other way counts as inactive or inconclusive.

SMILES | NS1 inh | Shiga inhibitor | Pf growth 48h | Cycloheximide cs | FBPA Giardia inh | Pf growth 96h
CCOc1ccc(OCC)c(NC(=O)CC2Oc3ccc(C)cc3NC2=O)c1 (stereo unspecified) | 5% | -11 | . | -5 | -14% | 10µM*
COC(=O)c1ccc(C2c3c(oc4cc(C)c(C)cc4c3=O)C(=O)N2CCCN(C)C)cc1 (stereo unspecified) | 7% | 8 | 5.2µM* | -1 | -7% | 32%
Cc1ccc(N2CC(O)Cn3c2nc2c3c(=O)[nH]c(=O)n2C)cc1 (stereo unspecified) | 3% | 0 | 40% | 3 | -6% | ?
Cc1nn(C)cc1CNC(=O)Nc1cccc(Cl)c1 | 5% | 90* | . | 67* | -2% | 88%
CC1CCCN(C2=C(NS(=O)(=O)c3ccc(Cl)cc3)C(=O)c3ccccc3C2=O)C1 (stereo unspecified) | 6% | 40* | ? | 22* | ? | 12µM*
Cc1ccc(-c2cc3nc(C)cc(NCc4ccco4)n3n2)cc1 | -44% | 59* | 3% | 55* | -18% | 22%
CCN(CC)S(=O)(=O)c1ccc(N2CCOCC2)c(NC(=O)c2c3c(nc4ccccc24)CCC3)c1 | 5% | -3 | 7.4µM* | -2 | -7% | 4.7µM*
COc1cc(C(=O)NCC(=O)N/N=C/c2ccco2)cc(OC)c1OC | 3% | -2 | 21% | -2 | -3% | -2%
Cc1cccc(NC(=O)c2ccc(Cl)nc2)n1 | -5% | 23 | 55% | 15 | -2% | 103%
CC(C)(C)c1cc(C(=O)NCc2cc(F)cc3c2OCOC3)n(Cc2ccccc2)n1 | 7% | 83* | ? | 53* | -8% | ?
CC(=O)Nc1ccc(C)c([N+](=O)[O-])c1 | 0% | 45 | 11% | -3 | 1% | 51%
CSc1nc(NC2CCCC2)c([N+](=O)[O-])c(NC2CCCC2)n1 | . | 13 | . | 7 | -1% | .
CC(C)/C=C/CN1CCCC(N2CCN(c3cccc(Cl)c3)CC2)C1 (stereo unspecified) | -8% | -3 | ? | 3 | 14% | 78%
O=C(CSc1nnc(-c2cccs2)o1)Nc1cccc(S(=O)(=O)N2CCCCC2)c1 | 2% | -4 | ? | -3 | 0% | 15µM*
O=C(c1noc2c1CCc1ccccc1-2)N1CCOCC1 | -4% | 43* | 78% | 36* | -20% | 25%
COc1ccc(Cl)cc1NC(=O)NC(C)C | 6% | -1 | 2% | -4 | -3% | -40%[5.75 µM]
CCc1ccc(NC(=O)C2CCCN2S(=O)(=O)c2ccc3c(c2)n(C)c(=O)c(=O)n3C)cc1 (stereo unspecified) | -11% | 3 | -1% | 1 | 0% | -2%
N=c1n(CCN2CCCCC2)c2ccccc2n1CC(O)COc1ccccc1 (stereo unspecified) | 4% | -12 | ? | -8 | -3% | 50%
CCOc1ccc(NS(=O)(=O)c2ccc3ncsc3c2)cc1 | -6% | -4 | -5% | 1 | -17% | 3.7µM*
Cc1cccc(-n2c(N)c(-c3nc4ccccc4n3C)c3nc4ccccc4nc32)c1 | 14% | -6 | 10µM* | -2 | 24% | 7.4µM*
COc1ccc(-c2cc(C(=O)Nc3c(C)nn(Cc4ccccc4)c3C)no2)cc1 | -1% | -16 | . | -1 | 3% | 4.7µM*
CC(C)(C)C1CCc2onc(C(=O)Nc3cccnc3)c2C1 (stereo unspecified) | -32% | -12 | ? | -3 | -4% | 51%
O=C(NC1CCCCC1)Oc1cccc2ccccc12 | 3% | 1 | 23% | -1 | 1% | 10%
Cc1cc(NC(=O)C(C)Sc2nnc(NCc3ccco3)s2)no1 (stereo unspecified) | . | . | 7% | . | . | -12%
CCOC(=O)/C(=C/C=C1\Sc2cc(OCC)c(OCC)cc2N1CC)C(C)=O | . | 11 | 7.4µM* | -2 | -17% | -2%
SMILES | NS1 inh | Shiga inhibitor | Pf growth 48h | Cycloheximide cs | FBPA Giardia inh | Pf growth 96h
COc1ccc(N(CC(=O)N2CCN(c3ccccc3F)CC2)S(=O)(=O)c2ccc(C)cc2)cc1 | 8% | -12 | ? | -5 | 4% | 31%
O=C(O)c1ccn2c(C(=O)c3ccccc3)c(-c3ccccc3)cc2c1 | -45% | -3 | 24% | -3 | 26% | 0%
CCNC(=S)N/N=C/c1ccc(-c2ccccc2)o1 | 4% | 49* | 23% | 24* | 3% | -30%
O=C(NN1CCOCC1)c1cc(Cl)ccc1Cl | 1% | 30 | ? | 3 | . | 0%
O=C(NC(c1cccnc1)C(F)(F)F)c1cc(COc2ccc3c(c2)CCCC3)on1 (stereo unspecified) | -36% | 100* | ? | 46* | . | 8%
O=C(COC(=O)c1ccc(S(=O)(=O)N2CCCCCC2)cc1)NCc1ccc(Cl)cc1 | . | . | -23% | . | . | -25%
Fc1cccc2sc(N3CCCCC3)nc12 | -22% | 57* | 88% | 54* | -3% | 9%
O=C(C1CC1)N1CCN(c2ccc(O)cc2)CC1 | 16% | -5 | ? | -4 | -6% | ?
O=C(Nc1cccc(C(F)(F)F)c1)C1CCCN1S(=O)(=O)c1cccc2cccnc12 (stereo unspecified) | ? | -8 | ? | -1 | -3% | 10µM*
COc1ccc(N(CC(=O)Nc2cc(Cl)ccc2OC)C2=NC3CS(=O)(=O)CC3S2)cc1 (stereo unspecified) | -4% | -2 | -18% | -3 | 9% | ?
CCn1c(SCC#N)nc2ccccc2c1=O | -3% | -8 | -7% | 1 | 7% | 18%
COc1ccc(OCCOc2ccc(S(=O)(=O)N3CCCC3)cc2C(N)=O)cc1 | . | . | -8% | . | . | 3.7µM*
CCOC(=O)c1ccccc1NC(=S)N1CCN(C2CCCCC2)CC1 | . | -8 | -21% | -1 | -3% | 0%
CCNC(=S)Nc1ccc(Cl)cc1 | 11% | 12 | 1% | -1 | 0% | -16%
Cc1nc(C)n(CC(C)C(=O)N2CCN(S(=O)(=O)c3ccccc3)CC2)n1 (stereo unspecified) | -4% | -3 | ? | 1 | -8% | -29%
COc1cccc(N2CCN(CC(=O)NC3=Nc4ccccc4N=C(C)C3c3ccccc3)CC2)c1 (stereo unspecified) | -9% | -11 | ? | -1 | -8% | ?
CC(C)CC(NS(=O)(=O)c1ccccc1)C(=O)O (stereo unspecified) | -13% | 3 | -7% | -1 | 0% | .
COc1ccc(OC)c(NC(=O)c2cc3ccccc3cc2OC)c1 | -4% | 43 | -8% | 2 | -5% | ?
Cc1ccc(S(=O)(=O)N2CCOCC2)cc1NC(=O)CSc1ncccn1 | . | . | ? | . | . | 4%
COc1cc(/C(C)=N/NC(=O)c2ccc(CSc3nncn3C)cc2)cc(OC)c1OC | . | -26 | -20% | -7 | 4% | 13µM*
Cn1c(=O)[nH]c(=O)c2c1nc(N1CCCCC1)n2CCCSc1nc2ccccc2s1 | -36% | 5 | ? | 8 | -1% | 4.1µM*
CCOC(=O)N1CCc2c(sc3ncn(Cc4ccc(F)cc4)c(=O)c23)C1 | -2% | 18 | 10µM* | -4 | -6% | 5.9µM*
Cc1cc(OCc2cc(C(=O)N(C)CC3CCOCC3)no2)cc(C)c1Cl | -2% | 46* | -6% | 35* | -4% | ?
C=CCSc1nnc2c(n1)[nH]c1c(C)cccc12 | -44% | 60* | . | 40* | -2% | 12µM*
CCN1CCc2c(C#N)c(N3CCCCC3)nc(N3CCOCC3)c2C1 | -3% | -21 | ? | 6 | ? | ?
